For some assays here: Measured potencies and affinities stand elsewhere. Calls of active or inactive are those of the source. Cut-off read from the data, not from the text of the source: active = parasite load remaining mostly below about 12% (no sharp cut-off); inactive = mostly above about 10%.

We go through 13 compounds from PubChem BioAssay.

Assay [1] in a line: blockers of polyQ-driven CASP3 activation – cell-based (AID 1583). Conditions: polyglutamine-induced caspase-3 activation, cell assay; stronger effect = higher value;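 tested at 10 µM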.
Assay [2] can be described thus: yeast 75Q aggregation reduction – 75Q-TubU reporter (AID 1593). Particulars: Yeast 75Q polyglutamine aggregation reporter.
Assay [3] is described as follows: restoration of touch response, mutant HTT neurons – whole organism, C. elegans mechanosensory neurons, N-terminal huntingtin (AID 1599). Particulars: C. elegans polyQ-huntingtin mechanosensory neurons, stronger effect = higher value.
Assay [4] is described as follows: blockers of cytochrome c efflux from mitochondria – biochemical, purified mitochondria (AID 1603).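 Note: mouse liver mitochondria challenged with calcium chloride; signal normalized to the plate average as 100%.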 Conditions: stronger effect = lower value.
A short description of assay [5]: polyglutamine aggregate formation blockers (AID 1604). Particulars: polyglutamine-induced protein aggregation inhibition assay; stronger effect = higher value; tested at 2.5 µM.
Assay [6] can be described thus: glutamate transport activators, MN-1 cells, MN-1 cell line (AID 1612).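 Note: tested at 1 µM final; 0% = mean of DMSO vehicle wells on each plate; positive means more glutamate uptake than control and negative means less.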 Conditions: MN-1 motor neuron cells, stronger effect = higher value.
Assay [7] can be described thus: 75Q-TubH aggregate inhibition, S. cerevisiae, yeast (AID 1616). Particulars: S. cerevisiae 75Q-TubH polyglutamine aggregation suppression; stronger effect = higher value.
The nature of assay [8]: GFP-Q80 aggregate reduction, neuronal-like cells, cell-based, NGF-treated PC12, GFPQ80 (AID 1614).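 Note: lower means fewer inclusions and 0 means no inclusions at all.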 Particulars: PC12 NGF-treated GFP-polyQ80 inclusion reduction.
Assay [9] in a line: P. berghei load reduction in hepatocytes – cell-based, HepG2, luciferase luminescence, HepG2 viability, primary screen (AID 624349).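 Note: 100% = mean of DMSO negative control wells on the same plate.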 Particulars: P. berghei liver stage in HepG2, luciferase luminescence, concentration not given here; parasite load remaining: stronger effect = lower value; viability: measured here: HepG2 viability without parasites.

In general, inhibition refers to the drop in the measured response relative to a control, in per cent. Turning to `COC1=C2C[C@@H](C)C[C@H](OC)[C@H](O)[C@@H](C)/C=C(\C)[C@@H](OC(N)=O)[C@H](OC)/C=C\C=C(/C)C(=O)NC(=CC1=O)C2=O`, the inhibition in [1] is -5.02%. Also, in assay [2], the score is 2.11. Further, in assay [3], the rescue above control worked out at 0. The cytochrome c release ratio in [4] came to 1.13. Moreover, the inhibition of aggregation in assay [5] is -23.4%. Further, in assay [6], the glutamate uptake change worked out at 10.3%. The same compound registered an aggregation suppression score in [7] of 1.43.

On to `CC(Oc1ccccc1)C(=O)NC1C(=O)N2C(C(=O)O)C(C)(C)S[C@H]12` (some centres not stated), for which the inhibition in assay [1] was 11.5%. In [2], this compound had a score of 1.28. In addition, the rescue above control in assay [3] is -11.5. Further, in assay [4], the cytochrome c release ratio turned out to be 0.66. Also, in assay [5], the inhibition of aggregation was determined as 83.6%. Also, in assay [6], the glutamate uptake change turned out to be 4.57%. Further, the inclusion score in assay [8] is 2. The aggregation suppression score in assay [7] turned out to be 1.04.

Regarding `CN[C@@H]1[C@H](O)[C@H](NC)[C@H]2O[C@@]3(O)C(=O)C[C@@H](C)O[C@H]3OC2[C@H]1O` (some centres not stated), the inhibition in assay [1] was 1.15%. The compound also returned a score in assay [2] of 1.13. In assay [3], this compound registered a rescue above control of -5.98. For the same compound, in assay [4], the cytochrome c release ratio worked out at 0.86. In addition, the inhibition of aggregation in [5] amounted to 42.9%. Besides, the glutamate uptake change in assay [6] came to 4.38%. This compound displayed an inclusion score in assay [8] of 2. In [7], this compound returned an aggregation suppression score of 1.36.

For `CC(=O)OCC(=O)[C@@]12OC(C)(C)O[C@@H]1C[C@H]1C3C[C@H](F)C4=CC(=O)C=CC4(C)[C@@]3(F)[C@@H](O)C[C@@]12C` (some centres not stated), in assay [1], the inhibition is -2.33%. For the same compound, the score in [2] stood at 1.28. This compound showed a rescue above control in [3] of 14.3. In addition, the cytochrome c release ratio in [4] is 0.88. In addition, the inhibition of aggregation in assay [5] was found to be 85.9%. Also, the glutamate uptake change in assay [6] worked out at 13.8%. For the same compound, in [8], the inclusion score amounted to 2. Moreover, the aggregation suppression score in [7] came to 0.953.

As to `OCc1cc2c(cn1)[nH]c1ccccc12`, the inhibition in [1] amounted to 15.8%. The score in [2] was determined as 0.82. Also, the rescue above control in [3] worked out at 10.8. The cytochrome c release ratio in assay [4] stood at 0.58. Further, the inhibition of aggregation in [5] is -1.27%. In addition, the glutamate uptake change in [6] worked out at 17.8%. Also, the inclusion score in assay [8] is 2. Further, the aggregation suppression score in [7] turned out to be 1.28.

For the compound `Cc1cc(Nc2ccccc2C(=O)O)ccc1Cl`, the inhibition in assay [1] is -21.2%. Moreover, the score in assay [2] was -0.11. In [3], this compound showed a rescue above control of -9.28. In assay [4], the cytochrome c release ratio was 4.31. Besides, the inhibition of aggregation in assay [5] came to 77.8%. In addition, the glutamate uptake change in [6] is -15.3%. This compound also gave an inclusion score in assay [8] of 1. In assay [7], the aggregation suppression score is -0.491.

One may read the viability as a per cent measure of how many cells are alive, often set against a control. Consider `COc1ccc(CCC(=O)c2c(O)cc(O[C@@H]3O[C@H](CO)C(O)[C@H](O)C3O[C@@H]3O[C@@H](C)[C@H](O)[C@@H](O)[C@H]3O)cc2O)cc1O` (some centres not stated), for which the inhibition in assay [1] was found to be 18.6%. Also, the score in assay [2] worked out at 1.15. The compound also registered a rescue above control in assay [3] of -2.46. For the same compound, in assay [4], the cytochrome c release ratio worked out at 1.1. In assay [5], the inhibition of aggregation amounted to 77.8%. In addition, the glutamate uptake change in assay [6] was -15.4%. In assay [8], the inclusion score is 2. Also, the aggregation suppression score in assay [7] worked out at 1.25. For the same compound, in [9], the parasite load remaining is 146% (inactive) and the viability was 70.8%.

As to `COc1ccc2c(c1OC)C(=O)O[C@H]2[C@@H]1c2ccccc2CCN1C`, the inhibition in assay [1] was found to be 69.2%. The compound also gave a score in [2] of 1.08. Besides, the rescue above control in [3] is -8.02. The cytochrome c release ratio in [4] stood at 0.71. For the same compound, the inhibition of aggregation in assay [5] came to 72.2%. The glutamate uptake change in assay [6] was -0.43%. For the same compound, in assay [8], the inclusion score stood at 2. The compound also returned an aggregation suppression score in assay [7] of 19.

Take `CCC(=O)O[C@@H](O[P@](=O)(CCCCc1ccccc1)CC(=O)N1C[C@H](C2CCCCC2)C[C@H]1C(=O)O)C(C)C`: the inhibition in assay [1] stood at 5.65%. Further, the score in [2] was 0.97. The rescue above control in [3] stood at 2.83. For the same compound, the cytochrome c release ratio in [4] is 0.8. Moreover, in [5], the inhibition of aggregation turned out to be 47.1%. Moreover, the glutamate uptake change in assay [6] is 4.48%. The compound also displayed an inclusion score in assay [8] of 2. Moreover, the aggregation suppression score in assay [7] worked out at 0.527.

Consider `OCCS`, for which the inhibition in assay [1] stood at 26.7%. Further, in [2], the score was 1.26. Besides, the rescue above control in assay [3] is -1.67. Also, in assay [4], the cytochrome c release ratio was determined as 1.18. For the same compound, in [5], the inhibition of aggregation was 29.4%. Further, in assay [6], the glutamate uptake change was found to be 5.07%. Moreover, in [8], the inclusion score was 2. This compound gave an aggregation suppression score in assay [7] of 1.5.

As for `C[C@@H]1OC(Oc2c(-c3ccc(O)c(O)c3)oc3cc(O)cc(O)c3c2=O)[C@H](O)[C@H](O)[C@H]1O` (some centres not stated), the inhibition in assay [1] was -5.21%. In assay [2], this compound displayed a score of 1.19. Also, the rescue above control in [3] amounted to 16.2. Also, the cytochrome c release ratio in assay [4] was determined as 0.64. In addition, in assay [5], the inhibition of aggregation is 72.2%. The glutamate uptake change in assay [6] was -4.44%. This compound displayed an inclusion score in assay [8] of 2. In assay [7], this compound yielded an aggregation suppression score of 1.5.

On to `C1CCN2C[C@@H]3CC(CN4CCCC[C@@H]34)[C@H]2C1`, for which, in [1], the inhibition amounted to 16.2%. The same compound gave a score in assay [2] of 1.32. Besides, the rescue above control in assay [3] was -2.17. Moreover, the cytochrome c release ratio in [4] was found to be 1.45. In addition, the inhibition of aggregation in assay [5] was found to be 72.7%. Further, in assay [6], the glutamate uptake change was -9.72%. The compound also returned an inclusion score in assay [8] of 2. In [7], this compound yielded an aggregation suppression score of 1.48.

Turning to `CC(N)C(O)c1cccc(O)c1` (configuration not stated), the inhibition in assay [1] was -31.9%. Besides, the score in assay [2] is 1.32. The rescue above control in assay [3] came to 2.5. In addition, in [4], the cytochrome c release ratio was 0.89. Moreover, the inhibition of aggregation in [5] stood at 91.7%. For the same compound, in assay [6], the glutamate uptake change was -5.75%. In assay [8], this compound yielded an inclusion score of 2. This compound displayed an aggregation suppression score in [7] of 1.46. In [9], the parasite load remaining is 141% (inactive) and the viability is 88.5%.
